Results on 46 compounds are retold here after PubChem BioAssay AID1851 (National Center for Advancing Translational Sciences (NCATS), 2009).

Screen size: about 16,000 compounds; about 4,000 (25%) were called active. About 26% were inconclusive and are not listed. Only a sample is shown. A number with no mark means an inactive call. Calls follow the shape of the dose curve; as a rule, active = well fitted curve in the direction sought with a large enough effect; inconclusive = small, poorly fitted or top-dose-only effect, or effect the other way; inactive = no such curve, though single readings can be large or run the other way.

Broadly, the AC50 is the midpoint of the concentration-response curve, whichever way the signal moves.
% is scaled to controls: 0 for no effect and ±100 for the full control effect.

The target in the assay is Cytochrome P450 2C9 (Homo sapiens) (UniProt P11712). The assay is described as follows: Cytochrome panel assay with activity outcomes. Conditions: recombinant CYP, pro-luciferin dealkylation, luminescence, p450-cyp2c9; series mostly up to 57.1 µM; activity, negative = inhibition: at the top concentration.
Sequence of Cytochrome P450 2C9 (Homo sapiens) (P11712 whole entry, looked up): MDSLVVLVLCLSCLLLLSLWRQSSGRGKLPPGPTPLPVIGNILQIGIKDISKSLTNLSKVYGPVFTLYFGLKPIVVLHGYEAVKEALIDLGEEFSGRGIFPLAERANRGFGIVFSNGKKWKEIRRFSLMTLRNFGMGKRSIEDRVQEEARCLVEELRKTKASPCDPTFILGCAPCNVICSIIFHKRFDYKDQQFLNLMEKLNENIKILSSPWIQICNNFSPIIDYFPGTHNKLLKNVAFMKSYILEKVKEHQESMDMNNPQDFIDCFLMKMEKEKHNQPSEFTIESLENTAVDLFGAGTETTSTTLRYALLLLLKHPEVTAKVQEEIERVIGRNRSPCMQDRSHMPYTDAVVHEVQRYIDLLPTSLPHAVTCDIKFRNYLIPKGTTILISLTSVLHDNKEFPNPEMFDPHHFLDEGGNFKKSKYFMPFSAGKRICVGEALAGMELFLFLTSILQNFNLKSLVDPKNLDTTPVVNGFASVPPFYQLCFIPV
Turning to `C#CCCCO/N=C1/C[C@@H](O)[C@@H](O)[C@@H]2[C@@H]3C(=O)N(C[C@@H]4CCCO4)C(=O)[C@H]3CC[C@H]12`, the “activity, negative = inhibition” value was -17.1% [at 11.4 µM]. Still for that read-out and setting: under `CN1CCN(c2ncc3nc(-c4cccs4)c(=O)n(CCc4ccccc4)c3n2)CC1` stands 3.63%.

Turning to `CN(C)C(=O)c1ccc(-c2nccc(NCc3cccnc3)n2)cc1`, the activity, negative = inhibition was 5.1% [at 2.29 µM]. On the same count and under the same terms, with `CS(=O)(=O)N1CCC2(CCCN(C(=O)Nc3cccc(F)c3)C2)CC1` the figure was -5.65%. Turning to `COc1ccc(NC(=O)CSc2nc3ccccc3c(=O)n2CCC(=O)N2CCCCC2)cc1`, the AC50 is 3.98 µM (active). Same read-out and setting: under `Cc1cccc2sc(NC(=O)C3c4ccccc4Oc4ccccc43)nc12` stands 1.26 µM (active). For the compound `CC(=C/c1ccccc1)/C=N/n1cnnc1`, the AC50 is 3.98 µM (active). As to `CC(CCC(=O)O)(c1cc(Br)c(O)c(Br)c1)c1cc(Br)c(O)c(Br)c1`, the AC50 is 3.16 µM (active).

With `Cc1noc(C)c1C(=O)N1CCC2(CCCN(C(=O)Nc3cccc(F)c3)C2)CC1`, the “activity, negative = inhibition” value is 3.2%. With `NC(=O)/C(=N\OC(=O)c1ccco1)c1nc(-c2ccc(Br)cc2)cs1`, the “activity, negative = inhibition” value is 58.2%. Consider `NC(Cc1ccccc1)=NCC(=O)O`, for which the activity, negative = inhibition was -1.5% [at 11.4 µM]. `COc1cccc(CSc2nnc(C(F)(F)F)n2Cc2ccc(F)cc2)c1`: the half-maximal activity concentration (AC50) is 11.2 µM (active).

Turning to `CCNC(=O)c1ccc(-n2nc(C)cc2-c2ccccc2)cc1`, the AC50 was 7.94 µM (active). For the compound `Cc1ccc(CS(=O)(=O)CCC(=O)NCCCOC(C)C)cc1`, the “activity, negative = inhibition” value is -10.3%. Same read-out and setting: under `CCC(c1nnnn1CC1CCCO1)N(CCN1CCOCC1)Cc1cc2cc(C)ccc2[nH]c1=O` (stereo unspecified) stands -10%; under `O=c1c(-c2ccc(Cl)cc2)[n+]([O-])c2ccccc2n1OCc1ccccn1`, -25.4%. On to `CC(=O)N(/N=C1\Sc2ccccc2C1=O)c1ccccc1C`, for which the AC50 was 14.1 µM (active). Take `Cc1ccc(C(=O)NN2CCOCC2)cc1`: the “activity, negative = inhibition” value is -10.7%. Turning to `CCOC(=O)C1=C(C)N=C2c3ccccc3C(=O)C2C1c1ccc(Cl)cc1` (stereo unspecified), the AC50 was 0.562 µM (active).

In the case of `Nc1c(S(=O)(=O)O)cc(Nc2cccc(S(N)(=O)=O)c2)c2c1C(=O)c1ccccc1C2=O`, the AC50 was 3.16 µM (active). Take `Cc1cccc(C)c1NC(=O)CCN1C(=O)C2C3CCC(C3)C2C1=O` (stereo unspecified): the “activity, negative = inhibition” value was -43.2%. The same measure, in the same setting: under `COc1ccccc1CNc1ncnc2ccc(-c3cccc(C#N)c3)cc12` stands -23.5% [at 2.29 µM]; under `O=C1C2CCC(C(O)C2)N1Cc1ccccc1` (stereo unspecified), -15.5%. On the same count and under the same terms, with `CCCNC(=O)OC[C@@H]1O[C@H](CCO/N=C\C[C@H]2C=C[C@H](OC(C)=O)[C@@H](COC(C)=O)O2)C=C[C@@H]1Oc1ccc(OC)cc1` the figure was -11.7% [at 11.4 µM]. As for `N[C@H](C(=O)O)[C@@H](O)c1cnc[nH]1`, the activity, negative = inhibition is 20.3% [at 11.4 µM]. On the same count and under the same terms, with `Cc1noc(C)c1-c1cncnc1NCc1ccccc1` the figure was 18.5% [at 2.29 µM]. Same read-out and setting: under `O=S1(=O)N[C@H]2CC[C@@H]3NS(=O)(=O)N[C@H]4CC[C@H](N1)N4S(=O)(=O)N23` stands -6.3% [at 11.4 µM]; under `C=CCn1c(=O)c2c(nc(-c3ccc(S(=O)(=O)O)cc3)n2C)n(C)c1=O`, 23.6%. `O=C(O)[C@@H]1[C@@H]2C[C@H]([C@@H](Br)[C@H]2N2C(=O)CCC2=O)[C@@H]1C(=O)O`: the activity, negative = inhibition was 8.14% [at 11.4 µM].

With `CC(C)(C)N(NC(=O)c1ccccc1)C(=O)c1cccc(C(=O)N(NC(=O)c2ccccc2)C(C)(C)C)c1`, the concentration at half-maximal activity (AC50) is 15.8 µM (active). For `CCCCC(C=O)NC(=O)C(CC(C)C)NC(=O)OCc1ccccc1` (stereo unspecified), the “activity, negative = inhibition” value is -10.4%.

As for `Cc1ccccc1C(=O)c1cccn1CC(=O)NCc1ccco1`, the “activity, negative = inhibition” value is -24.1%. As to `O=C(O)[C@@H]1[C@@H](C(=O)NCc2ccccn2)[C@@H]2C=C[C@@H]1O2`, the activity, negative = inhibition was 1.33% [at 11.4 µM]. The same measure, in the same setting: under `NCCSCCC(=O)O` stands -9.49% [at 11.4 µM]. With `CC[C@]1(O)C[C@@H]2CN(CCc3c([nH]c4ccccc34)[C@](C(=O)OC)(c3cc4c(cc3OC)N(C=O)[C@H]3[C@@](O)(C(=O)OC)[C@H](C(=O)OC)[C@@]5(CC)C=CCN6CC[C@]43[C@H]65)C2)C1`, the “activity, negative = inhibition” value was -28.6%. Same read-out and setting: under `CC(=O)C1=NOC(CNC(=O)c2c(-c3ccccc3Cl)noc2C)C1` (stereo unspecified) stands -24.8%. Consider `C/C(=N\N1CCN(C2c3ccccc3-c3ccccc32)CC1)c1ccncc1`, for which the AC50 is 2.24 µM (active). The same measure, in the same setting: under `O=C(NCc1cc(F)cc2c1OCCO2)[C@H]1C[C@@H]1[C@H](NP(=O)(c1ccccc1)c1ccccc1)c1ccccc1` stands 12.6 µM (active); under `COc1cc(/C=N/Nc2snc(SC)c2C#N)cc(OC)c1OC`, 4.47 µM (active). On to `CCOC(=O)c1ccccc1OCc1cc(/C=N/n2cnnc2)ccc1OC`, for which the AC50 was 2.24 µM (active).

`COc1ccc(-c2nn(-c3ccccc3)cc2/C=N/NC(=O)c2ccc3c(c2)OCO3)cc1`: the concentration at half-maximal activity (AC50) was 3.16 µM (active). `COC(=O)c1[nH]c2ccc(Br)cc2c1NC(=O)CN1CCCc2ccccc21`: the AC50 was 0.891 µM (active).

In the case of `N[C@@H](Cc1c[nH]c2ccccc12)C(=O)O`, the “activity, negative = inhibition” value was 9.92%.

`Cc1noc(C)c1-c1nc(N2CCN(C)CC2)c2ccccc2n1`: the activity, negative = inhibition was 1.84% [at 2.29 µM].

For `COc1ccc(Oc2ncc3nc(-c4cc(F)cc(F)c4)c(=O)n(C)c3n2)cc1`, the “activity, negative = inhibition” value is -7.05%. `N#Cc1nc(-c2ccc(OCc3ccccc3)cc2)oc1NCCN1CCOCC1`: the AC50 was 7.94 µM (active).
